The values below come from PubChem BioAssay (Tox21).

“And” between values parts separate entries of the source, which are not always exact repeats. Equal entries are not always repeated. Inconclusive results are not listed. Entries that show only a call come without a potency. The source made the active and inactive calls. Calls follow the shape of the full dose curve.
Potency is read from the fitted curve at half-maximal effect.

This assay in a line: qHTS assay for small molecule agonists of the p53 signaling pathway (AID 651631). Also: nearly all actives have a fitted effect of over 15% in size. The settings on record: HCT-116 p53RE-bla reporter, beta-lactamase FRET ratio, 16 h; series mostly up to 73.3 µM; activation: at the top concentration. The method, boiled down: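 We treat p53RE-bla HCT-116 cells with compounds for 16 h at 37 °C, add LiveBLAzer B/G FRET substrate for 2 h at room temperature, and measure fluorescence intensity.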
In the case of `O=C1C=CC(=O)C=C1`, the Potency result was “inactive”.
Turning to `C=CCc1ccc2c(c1)OCO2`, the Potency result is “inactive”.
In the case of `CCCCOCCOP(=O)(OCCOCCCC)OCCOCCCC`, the “activation” value is -3.34% (inactive).
Regarding `N[C@@H](Cc1ccc(N(CCCl)CCCl)cc1)C(=O)O`, the Potency is 13.3 µM (active) and 26.2 µM (active).
Regarding `CCC(=O)O[C@H]1CC[C@H]2[C@@H]3CCC4=CC(=O)CC[C@]4(C)[C@H]3CC[C@]12C`, the “activation” value is 3.51% [at 34.7 µM] (inactive).
For `CCOC(=S)S`, the Potency result is “inactive”.
Turning to `Nn1cnnc1`, the Potency result is “inactive”.
Consider `c1ccc(N=Nc2ccccc2)cc1`, for which the “activation” value was 3.48% [at 95.1 µM] (inactive).
With `OCC(O)CO`, the Potency entry was “inactive”.
Turning to `COc1ccc(C=O)cc1`, the Potency result is “inactive”.
Take `ClC1C(Cl)C(Cl)C(Cl)C(Cl)C1Cl` (stereo not drawn): the Potency result was “inactive”.
In the case of `c1ccc(NNc2ccccc2)cc1`, the “activation” value is 5.05% (inactive).
Consider `C[C@]12CCC(=O)C(O)=C1CC[C@@H]1[C@@H]2CC[C@]2(C)C(=O)CC[C@@H]12`, for which the Potency entry was “inactive”.
For `CCN(CC)N=O`, the Potency result is “inactive”.
Take `CCCCN(CCCC)N=O`: the Potency entry was “inactive”.
`C=CCN(CC=C)C(=O)C(Cl)Cl`: the “activation” value was -1.62% (inactive).
Turning to `O=C(O)C(F)(F)C(F)(F)C(F)(F)C(F)(F)C(F)(F)C(F)(F)C(F)(F)F`, the Potency result was “inactive”.
Regarding `CCOP(=S)(OCC)O/N=C(\C#N)c1ccccc1`, the “activation” value was -1.05% (inactive).
Take `Nc1ccc(Cl)c(Cl)c1`: the “activation” value is 1.7% (inactive).
In the case of `N#CCCCl`, the Potency result is “inactive”.
Regarding `O=[N+]([O-])c1cccc2ccccc12`, the Potency result was “inactive”.
As to `CCN(CC)C(=O)SCc1ccc(Cl)cc1`, the Potency entry was “inactive”.
As for `COP(=O)(OC)OC`, the Potency entry was “inactive”.
Still for that read-out and setting: the entry for `Nc1ccc(-c2ccccc2)cc1` is “inactive”.
As to `O=[N+]([O-])c1ccc(O)c([N+](=O)[O-])c1`, the “activation” value was 3.04% (inactive).
The same measure, in the same setting: under `CN(C)C(=O)Nc1ccc(Cl)cc1` stands -1.13% (inactive); under `Oc1cc(Cl)ccc1Oc1ccc(Cl)cc1Cl`, 8.55% (inactive).
Regarding `Nc1ccc(Cl)cc1N`, the Potency is 19.3 µM (active).
Still for that read-out and setting: under `COP(=S)(OC)Oc1cc(Cl)c(Cl)cc1Cl` stands “inactive”.
With `CC(C)C(=O)OCC(C)(C)C(OC(=O)C(C)C)C(C)C` (stereo not drawn), the “activation” value was -2.83% (inactive).
Turning to `C#C[C@]1(O)CC[C@H]2[C@@H]3CCC4=CC(=O)CC[C@]4(C)[C@H]3CC[C@@]21C`, the Potency result was “inactive”.
`NNC(N)=S`: the Potency entry is “inactive”.
For the compound `Oc1c(Cl)c(Cl)c(Cl)c(Cl)c1Cl`, the Potency was 3.37 µM (active) and 3.43 µM (active).
Take `CCCCCCOC(=O)c1ccccc1C(=O)OCCCCCC`: the “activation” value is -2.45% (inactive).
With `Cc1cc(Cl)ccc1OCCCC(=O)O`, the “activation” value is 2.5% (inactive).
On to `CC(C)N(C(=O)SCC(Cl)=C(Cl)Cl)C(C)C`, for which the Potency entry is “inactive”.
Turning to `O=c1oc2ccccc2c(O)c1C(CC(O)c1ccc(-c2ccc(Br)cc2)cc1)c1ccccc1` (stereo not drawn), the Potency is 21.1 µM (active) and 46 µM (active).
In the case of `CCCCC(CC)COC(=O)c1ccc(C(=O)OCC(CC)CCCC)c(C(=O)OCC(CC)CCCC)c1` (stereo not drawn), the “activation” value is 0.286% (inactive).
